According to the supplement of paper PMC10849652:
The full data set covers some 7,900 targets. This sample favours those with a hit. About 0.6% of all pairs of compound and target were hits.

Tests used:
Assay in all cases: log2 fold change, soluble protein after heating vs DMSO (PISA); higher = thermal stabilisation; K562 cells, 10 uM, 30 min; active = over 0.2 and 3.5 SD of the protein, either way, in both replicates (recomputed)
[1] = compound: CC[C@@H]1C(=O)N(C)c2cnc(Nc3ccc(C(=O)NC4CCN(C)CC4)cc3OC)nc2N1C1CCCC1
Outline: (§1)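 K562 cells (2×10^6 cells/mL) were treated with 10 μM compound for 30 min, and aliquots were heated for 3 min over 48°C-58°C. Pooled aliquots were extracted in PBS with 0.5% NP-40 at 4°C, and the supernatant after 21,000xg for 90 min was measured by TMTpro 16plex LC-MS/MS with channel sums equalised. Reported thermal stability, relative to control samples and from duplicates, is a log2 fold change.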

volasertib = compound: CC[C@@H]1C(=O)N(C)c2cnc(Nc3ccc(C(=O)N[C@H]4CC[C@H](N5CCN(CC6CC6)CC5)CC4)cc3OC)nc2N1C(C)C [volasertib]
Outline: as §1

[2] = compound: CC[C@H](C)N1C=C(C2=C(C=C(C=C21)C3=CN=C(C=C3)N4CCNCC4)C(=O)NCC5=C(C=C(NC5=O)C)C)C
Outline: as §1

epoxomicin = compound: CC[C@H](C)[C@@H](C(=O)N[C@@H]([C@@H](C)O)C(=O)N[C@@H](CC(C)C)C(=O)[C@]1(CO1)C)NC(=O)[C@H]([C@@H](C)CC)N(C)C(=O)C [epoxomicin]
Outline: as §1

[3] = compound: CCn1c(C(=O)N(C2CC2)C2CC2)cc2c3c(ncn3C)c(Nc3cc(C)n(C)n3)nc21
Outline: as §1

[4] = compound: CCn1cc(-c2ccnc3[nH]c(-c4cccc(CN(C)C)c4)cc23)c(-c2ccc(NC(=O)N(C)C)cc2)n1
Outline: as §1

[5] = compound: CN(C)CC(=O)Nc1ccc2[nH]c(=O)c3ccccc3c2c1
Outline: as §1

rosiglitazone = compound: CN(CCOC1=CC=C(C=C1)C[C@H]2C(=O)NC(=O)S2)C3=CC=CC=N3 (racemic) [rosiglitazone]
Outline: as §1

[6] = compound: CN1C2=C(C3=C1C(=O)N(N=C3)CC4=CC(=CC=C4)N)SC(=C2)S(=O)C
Outline: as §1

[7] = compound: CN1CCC(CNc2ccc3ncc(-c4cccc(OC(F)(F)F)c4)n3n2)CC1
Outline: as §1

saracatinib = compound: CN1CCN(CCOc2cc(OC3CCOCC3)c3c(Nc4c(Cl)ccc5c4OCO5)ncnc3c2)CC1 [saracatinib]
Outline: as §1

sotrastaurin = compound: CN1CCN(c2nc(C3=C(c4c[nH]c5ccccc45)C(=O)NC3=O)c3ccccc3n2)CC1 [sotrastaurin]
Outline: as §1

alvocidib = compound: CN1CC[C@H](c2c(O)cc(O)c3c(=O)cc(-c4ccccc4Cl)oc23)[C@H](O)C1 [alvocidib]
Outline: as §1

Tubastatin A = compound: CN1CCc2c(c3ccccc3n2Cc2ccc(C(=O)NO)cc2)C1 [Tubastatin A]
Outline: as §1

[8] = compound: CNC(=O)C1=CC=CC=C1NC2=NC(=NC=C2Cl)NC3=C(C=C(C=C3)N4CCOCC4)OC
Outline: as §1

defactinib = compound: CNC(=O)c1ccc(Nc2ncc(C(F)(F)F)c(NCc3nccnc3N(C)S(C)(=O)=O)n2)cc1 [defactinib]
Outline: as §1

rucaparib = compound: CNCc1ccc(-c2[nH]c3cc(F)cc4c3c2CCNC4=O)cc1 [rucaparib]
Outline: as §1

[9] = compound: CNc1nc(-c2ccc3c(N)n[nH]c3c2)cc(N2C[C@@H](C(=O)NC3CCCCC3)CC[C@H]2C)n1
Outline: as §1

encorafenib = compound: COC(=O)N[C@@H](C)CNc1nccc(-c2cn(C(C)C)nc2-c2cc(Cl)cc(NS(C)(=O)=O)c2F)n1 [encorafenib]
Outline: as §1

[10] = compound: COC(=O)[C@H](CCSC)NC(=O)C1=C(C=C(C=C1)NC[C@H](CS)N)C2=CC=CC=C2
Outline: as §1

Measured: log2 fold change

TXN2 (UniProt Q99757)
Sequence of UniProt Q99757 (Q99757 whole entry, looked up): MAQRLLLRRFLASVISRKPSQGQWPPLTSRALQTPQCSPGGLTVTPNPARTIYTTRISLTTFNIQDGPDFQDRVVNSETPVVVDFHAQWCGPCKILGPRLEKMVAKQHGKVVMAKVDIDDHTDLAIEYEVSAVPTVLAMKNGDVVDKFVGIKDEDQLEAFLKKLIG
inactive: [1] -0.037 | volasertib 0.051 | [2] -0.029 | epoxomicin 0.082 | [3] -0.038 | [4] -0.089 | [5] -0.096 | rosiglitazone -0.027 | [6] 0.03 | [7] 0.083 | saracatinib 0.004 | sotrastaurin 0.04 | alvocidib -0.058 | Tubastatin A 0.004 | [8] 0.17 | defactinib 0.031 | rucaparib -0.003 | [9] -0.034 | encorafenib 0.001 | [10] 0.068

UQCR10 (UniProt Q9UDW1)
Sequence of UniProt Q9UDW1 (Q9UDW1 whole entry, looked up): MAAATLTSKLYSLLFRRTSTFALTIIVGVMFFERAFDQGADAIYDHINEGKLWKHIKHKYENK
inactive: [1] 0.093 | volasertib -0.102 | [2] -0.031 | epoxomicin 0.005 | [3] 0.088 | [4] -0.112 | [5] 0.008 | rosiglitazone 0.017 | [6] -0.016 | [7] 0.177 | saracatinib 0.001 | sotrastaurin 0.121 | alvocidib -0.024 | Tubastatin A -0.103 | [8] 0.018 | defactinib 0.039 | rucaparib -0.063 | [9] 0.018 | encorafenib 0.001 | [10] -0.031

WASH2P (UniProt Q6VEQ5)
Sequence of UniProt Q6VEQ5 (Q6VEQ5 whole entry, looked up): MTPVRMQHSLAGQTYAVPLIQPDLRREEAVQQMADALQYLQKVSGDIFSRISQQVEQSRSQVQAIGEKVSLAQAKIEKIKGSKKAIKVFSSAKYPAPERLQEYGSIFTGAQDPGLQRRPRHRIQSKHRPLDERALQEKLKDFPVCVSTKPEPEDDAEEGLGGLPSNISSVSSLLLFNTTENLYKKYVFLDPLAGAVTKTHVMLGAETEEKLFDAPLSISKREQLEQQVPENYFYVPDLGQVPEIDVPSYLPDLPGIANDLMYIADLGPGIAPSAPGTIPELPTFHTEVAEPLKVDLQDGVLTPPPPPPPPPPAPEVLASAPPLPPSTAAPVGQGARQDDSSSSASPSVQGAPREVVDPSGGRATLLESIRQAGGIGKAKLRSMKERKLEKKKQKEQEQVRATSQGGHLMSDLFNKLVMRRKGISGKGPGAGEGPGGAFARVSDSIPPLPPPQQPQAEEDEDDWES
inactive: [1] -0.071 | volasertib -0.163 | [2] 0.024 | epoxomicin 0 | [3] 0.002 | [4] 0.037 | [5] 0.021 | rosiglitazone 0.033 | [6] 0.012 | [7] -0.067 | saracatinib 0.009 | sotrastaurin -0.08 | alvocidib -0.018 | Tubastatin A -0.059 | [8] 0.02 | defactinib -0.004 | rucaparib -0.011 | [9] -0.037 | encorafenib 0.004 | [10] 0.007

TMEM87B (UniProt Q96K49)
Sequence of UniProt Q96K49 (Q96K49 whole entry, looked up): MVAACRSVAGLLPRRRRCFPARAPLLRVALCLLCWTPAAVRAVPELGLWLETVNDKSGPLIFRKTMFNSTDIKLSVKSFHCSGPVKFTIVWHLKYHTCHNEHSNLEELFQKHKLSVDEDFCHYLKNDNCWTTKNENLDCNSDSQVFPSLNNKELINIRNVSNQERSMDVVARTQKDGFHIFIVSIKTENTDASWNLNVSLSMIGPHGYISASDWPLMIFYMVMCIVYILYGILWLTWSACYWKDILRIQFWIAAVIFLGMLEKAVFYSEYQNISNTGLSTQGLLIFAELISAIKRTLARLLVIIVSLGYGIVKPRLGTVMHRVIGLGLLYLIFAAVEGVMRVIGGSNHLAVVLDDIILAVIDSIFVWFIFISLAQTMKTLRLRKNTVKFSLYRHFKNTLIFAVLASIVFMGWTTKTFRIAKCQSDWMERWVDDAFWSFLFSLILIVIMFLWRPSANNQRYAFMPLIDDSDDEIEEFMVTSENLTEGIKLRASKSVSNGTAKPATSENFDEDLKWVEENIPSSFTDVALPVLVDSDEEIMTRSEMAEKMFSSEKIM
inactive: [1] -0.088 | volasertib -0.148 | [2] 0.092 | epoxomicin 0.018 | [3] 0.002 | [4] -0.103 | [5] -0.016 | rosiglitazone 0 | [6] -0.143 | saracatinib -0.072 | sotrastaurin 0.013 | alvocidib -0.046 | Tubastatin A -0.099 | [8] -0.019 | defactinib 0.044 | rucaparib -0.016 | [9] -0.123 | encorafenib 0.03 | [10] 0.149
active: [7] -0.436

WDR11 (UniProt Q9BZH6)
inactive: [1] 0.079 | volasertib 0.031 | [2] -0.183 | epoxomicin 0 | [3] 0.062 | [4] 0.089 | [5] -0.061 | rosiglitazone 0.08 | [6] 0.009 | [7] -0.131 | saracatinib -0.079 | sotrastaurin 0.059 | alvocidib 0.06 | Tubastatin A -0.029 | [8] -0.021 | defactinib 0.016 | [9] -0.052 | encorafenib -0.034 | [10] 0.017
active: rucaparib -0.382

XPNPEP3 (UniProt Q9NQH7)
Sequence of UniProt Q9NQH7 (Q9NQH7 whole entry, looked up): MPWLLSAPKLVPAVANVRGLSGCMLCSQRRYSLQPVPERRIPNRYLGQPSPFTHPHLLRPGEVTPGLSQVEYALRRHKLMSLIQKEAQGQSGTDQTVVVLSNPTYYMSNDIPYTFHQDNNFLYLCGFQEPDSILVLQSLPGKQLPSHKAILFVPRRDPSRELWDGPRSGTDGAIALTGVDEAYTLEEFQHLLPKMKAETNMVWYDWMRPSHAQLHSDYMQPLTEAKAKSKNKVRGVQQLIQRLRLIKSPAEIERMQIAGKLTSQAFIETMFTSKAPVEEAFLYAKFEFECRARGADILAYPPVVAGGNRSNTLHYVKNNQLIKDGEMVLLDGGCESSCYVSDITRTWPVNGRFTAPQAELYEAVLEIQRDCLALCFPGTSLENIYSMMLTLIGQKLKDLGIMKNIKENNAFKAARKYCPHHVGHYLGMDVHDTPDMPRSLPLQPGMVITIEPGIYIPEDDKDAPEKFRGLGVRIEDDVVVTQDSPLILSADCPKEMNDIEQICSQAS
inactive: [1] 0.046 | volasertib 0.075 | [2] 0.069 | epoxomicin 0.075 | [3] 0.01 | [4] -0.076 | [5] -0.004 | rosiglitazone -0.002 | [6] -0.022 | [7] 0.012 | saracatinib 0.022 | sotrastaurin -0.017 | alvocidib -0.029 | Tubastatin A -0.021 | [8] 0 | defactinib -0.033 | rucaparib -0.018 | [9] -0.035 | encorafenib -0.005 | [10] 0.038

XPO6 (UniProt Q96QU8)
Sequence of UniProt Q96QU8 (Q96QU8 whole entry, looked up): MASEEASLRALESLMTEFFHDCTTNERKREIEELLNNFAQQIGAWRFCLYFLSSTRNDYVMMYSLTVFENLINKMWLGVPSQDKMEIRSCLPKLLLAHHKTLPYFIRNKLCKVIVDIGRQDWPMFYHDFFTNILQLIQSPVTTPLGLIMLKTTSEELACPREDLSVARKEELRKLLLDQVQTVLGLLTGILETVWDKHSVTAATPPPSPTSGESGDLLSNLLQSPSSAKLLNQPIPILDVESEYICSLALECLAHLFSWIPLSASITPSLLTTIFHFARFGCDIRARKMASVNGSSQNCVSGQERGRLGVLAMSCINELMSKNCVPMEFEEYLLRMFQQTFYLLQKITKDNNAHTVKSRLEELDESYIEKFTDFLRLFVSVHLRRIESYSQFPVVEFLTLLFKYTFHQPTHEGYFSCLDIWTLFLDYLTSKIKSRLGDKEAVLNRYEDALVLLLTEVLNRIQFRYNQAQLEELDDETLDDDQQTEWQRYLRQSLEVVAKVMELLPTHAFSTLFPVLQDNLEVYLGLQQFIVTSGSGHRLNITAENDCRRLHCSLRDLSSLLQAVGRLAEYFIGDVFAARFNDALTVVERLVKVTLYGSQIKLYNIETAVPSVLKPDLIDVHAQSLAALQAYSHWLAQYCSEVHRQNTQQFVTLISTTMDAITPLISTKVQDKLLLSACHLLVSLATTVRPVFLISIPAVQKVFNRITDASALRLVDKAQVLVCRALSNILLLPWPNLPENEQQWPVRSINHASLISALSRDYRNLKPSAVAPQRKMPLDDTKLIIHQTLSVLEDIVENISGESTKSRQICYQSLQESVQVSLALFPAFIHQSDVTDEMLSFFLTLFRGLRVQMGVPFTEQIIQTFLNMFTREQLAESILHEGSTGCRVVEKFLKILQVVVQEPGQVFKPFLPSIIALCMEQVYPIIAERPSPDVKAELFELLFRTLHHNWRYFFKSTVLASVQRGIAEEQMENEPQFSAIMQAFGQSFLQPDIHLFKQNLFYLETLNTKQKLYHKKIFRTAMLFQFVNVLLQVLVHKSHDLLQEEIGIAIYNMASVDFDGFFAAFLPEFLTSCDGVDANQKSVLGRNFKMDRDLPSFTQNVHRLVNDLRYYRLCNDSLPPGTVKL
inactive: [1] -0.054 | [2] -0.017 | epoxomicin -0.249 | [3] -0.011 | [4] 0.174 | [5] 0.065 | rosiglitazone 0 | [6] 0.018 | [7] -0.134 | saracatinib -0.012 | sotrastaurin -0.119 | alvocidib -0.115 | Tubastatin A -0.009 | [8] 0.036 | defactinib -0.104 | rucaparib 0.076 | [9] 0.037 | encorafenib 0.015 | [10] -0.03
active: volasertib -0.536

UBE3D (UniProt Q7Z6J8)
Sequence of UniProt Q7Z6J8 (Q7Z6J8 whole entry, looked up): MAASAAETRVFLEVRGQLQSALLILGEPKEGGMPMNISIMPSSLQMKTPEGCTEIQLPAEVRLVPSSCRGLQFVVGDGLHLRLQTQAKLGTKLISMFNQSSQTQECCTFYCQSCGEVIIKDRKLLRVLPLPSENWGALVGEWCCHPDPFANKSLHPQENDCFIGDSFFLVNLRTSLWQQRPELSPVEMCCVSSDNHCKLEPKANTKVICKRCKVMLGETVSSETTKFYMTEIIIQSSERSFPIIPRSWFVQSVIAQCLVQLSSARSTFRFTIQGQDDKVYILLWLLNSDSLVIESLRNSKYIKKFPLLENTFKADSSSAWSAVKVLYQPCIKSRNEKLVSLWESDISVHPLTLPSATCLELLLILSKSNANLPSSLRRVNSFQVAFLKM
inactive: [1] -0.033 | volasertib -0.053 | [2] 0.012 | epoxomicin 0.031 | [3] 0.063 | [4] -0.023 | [5] -0.004 | rosiglitazone 0.003 | [6] -0.051 | [7] -0.016 | saracatinib 0.027 | sotrastaurin -0.007 | alvocidib -0.059 | Tubastatin A -0.043 | [8] -0.058 | defactinib -0.003 | rucaparib 0.161 | [9] -0.064 | encorafenib 0.005 | [10] -0.108

TOMM5 isoform 2 (UniProt Q8N4H5)
Sequence of UniProt Q8N4H5 (Q8N4H5 whole entry, looked up): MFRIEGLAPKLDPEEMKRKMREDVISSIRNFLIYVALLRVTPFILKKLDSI
active: epoxomicin 0.538
inactive: [1] -0.003 | volasertib -0.032 | [2] -0.049 | [3] 0.05 | [4] 0.039 | [5] -0.046 | rosiglitazone -0.017 | [6] 0.041 | [7] 0.116 | saracatinib -0.033 | sotrastaurin 0.064 | alvocidib 0.012 | Tubastatin A 0.027 | [8] 0.059 | defactinib 0.01 | rucaparib -0.033 | [9] -0.031 | encorafenib -0.036 | [10] 0.049

UGGT1 (UniProt Q9NYU2)
inactive: [1] -0.01 | volasertib -0.058 | [2] 0.03 | epoxomicin -0.006 | [3] 0.019 | [4] 0.002 | [5] -0.024 | rosiglitazone -0.004 | [6] 0.008 | [7] 0.049 | saracatinib -0.006 | sotrastaurin -0.034 | alvocidib -0.037 | Tubastatin A 0.022 | [8] -0.005 | defactinib 0.019 | rucaparib 0.009 | [9] -0.033 | encorafenib 0.017 | [10] -0.002

TUBAL3 (UniProt A6NHL2)
Sequence of UniProt A6NHL2 (A6NHL2 whole entry, looked up): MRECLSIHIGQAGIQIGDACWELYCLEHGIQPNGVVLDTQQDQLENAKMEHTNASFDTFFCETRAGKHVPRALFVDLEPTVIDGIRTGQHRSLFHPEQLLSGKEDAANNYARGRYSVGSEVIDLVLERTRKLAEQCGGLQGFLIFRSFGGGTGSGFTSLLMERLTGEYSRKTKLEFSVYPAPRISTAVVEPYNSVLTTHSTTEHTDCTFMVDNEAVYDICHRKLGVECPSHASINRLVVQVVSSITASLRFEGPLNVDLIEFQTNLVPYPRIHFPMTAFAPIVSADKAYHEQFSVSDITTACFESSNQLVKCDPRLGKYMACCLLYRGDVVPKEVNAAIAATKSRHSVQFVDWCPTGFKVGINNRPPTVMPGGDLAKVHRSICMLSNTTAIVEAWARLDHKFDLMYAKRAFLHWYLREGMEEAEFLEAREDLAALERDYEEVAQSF
active: rucaparib -0.51
inactive: [1] 0.144 | volasertib -0.497 | [2] -0.052 | epoxomicin -0.11 | [3] -0.023 | [4] -0.013 | [5] -0.061 | rosiglitazone 0.139 | [6] 0.03 | [7] -0.067 | saracatinib -0.074 | sotrastaurin -0.054 | alvocidib 0.058 | Tubastatin A -0.003 | [8] -0.125 | defactinib -0.069 | [9] 0.067 | encorafenib 0.187 | [10] -0.057

TXNIP (UniProt Q9H3M7)
Sequence of UniProt Q9H3M7 (Q9H3M7 whole entry, looked up): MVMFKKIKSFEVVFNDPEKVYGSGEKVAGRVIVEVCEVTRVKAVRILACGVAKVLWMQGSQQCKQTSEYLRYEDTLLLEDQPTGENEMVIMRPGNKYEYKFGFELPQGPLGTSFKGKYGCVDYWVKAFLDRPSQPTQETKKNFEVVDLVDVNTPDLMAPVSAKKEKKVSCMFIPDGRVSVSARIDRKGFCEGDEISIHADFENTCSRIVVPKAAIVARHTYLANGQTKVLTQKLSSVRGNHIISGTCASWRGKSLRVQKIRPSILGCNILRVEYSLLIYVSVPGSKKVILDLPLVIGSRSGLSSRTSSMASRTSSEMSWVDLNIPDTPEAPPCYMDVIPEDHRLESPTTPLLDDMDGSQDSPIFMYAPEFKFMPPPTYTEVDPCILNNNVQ
active: [7] -0.793
inactive: [1] 0.112 | volasertib 0.021 | [2] 0.053 | epoxomicin 0.054 | [3] 0.212 | [4] -0.066 | [5] -0.026 | rosiglitazone 0.036 | [6] -0.07 | saracatinib -0.074 | sotrastaurin 0 | alvocidib -0.307 | Tubastatin A 0.06 | [8] 0.179 | defactinib -0.085 | rucaparib -0.026 | [9] 0.243 | encorafenib 0.01 | [10] 0.07

TMEM173 (UniProt Q86WV6)
Sequence of UniProt Q86WV6 (Q86WV6 whole entry, looked up): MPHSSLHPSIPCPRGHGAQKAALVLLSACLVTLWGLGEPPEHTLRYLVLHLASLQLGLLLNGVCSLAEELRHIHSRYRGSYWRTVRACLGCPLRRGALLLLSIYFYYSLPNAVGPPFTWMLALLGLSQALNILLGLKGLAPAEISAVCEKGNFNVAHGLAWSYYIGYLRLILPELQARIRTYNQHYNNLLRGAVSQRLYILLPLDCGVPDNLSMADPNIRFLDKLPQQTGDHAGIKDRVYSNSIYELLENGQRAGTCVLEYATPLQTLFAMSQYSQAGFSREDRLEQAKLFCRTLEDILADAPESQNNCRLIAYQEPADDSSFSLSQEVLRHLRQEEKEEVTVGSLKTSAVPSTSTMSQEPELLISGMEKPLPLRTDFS
active: [7] 0.293
inactive: [1] 0.219 | volasertib 0.156 | [2] 0.086 | epoxomicin 0.026 | [3] 0.021 | [4] -0.017 | [5] 0.032 | rosiglitazone 0.044 | [6] -0.049 | saracatinib -0.002 | sotrastaurin -0.023 | alvocidib -0.07 | Tubastatin A 0.03 | [8] 0.014 | defactinib -0.055 | rucaparib -0.078 | [9] 0.034 | encorafenib 0.062 | [10] -0.005

UHRF1BP1L (UniProt A0JNW5)
inactive: [1] 0.165 | volasertib 0.034 | [2] -0.009 | epoxomicin -0.022 | [3] -0.018 | [4] -0.086 | [5] 0.02 | rosiglitazone 0.028 | [6] -0.079 | [7] 0.1 | saracatinib -0.01 | sotrastaurin 0 | alvocidib -0.037 | Tubastatin A 0.031 | [8] -0.051 | defactinib -0.024 | rucaparib -0.052 | [9] 0.05 | encorafenib -0.02 | [10] -0.029

WDHD1 (UniProt O75717)
active: volasertib -0.458
inactive: [1] -0.209 | [2] 0.079 | epoxomicin 0.071 | [3] -0.018 | [4] -0.033 | [5] 0.051 | rosiglitazone 0.072 | [6] -0.063 | [7] -0.118 | saracatinib -0.027 | sotrastaurin -0.067 | alvocidib -0.135 | Tubastatin A 0.079 | [8] 0.075 | defactinib -0.201 | rucaparib -0.06 | [9] 0 | encorafenib 0.119 | [10] -0.022

TOMM20 (UniProt Q15388)
Sequence of UniProt Q15388 (Q15388 whole entry, looked up): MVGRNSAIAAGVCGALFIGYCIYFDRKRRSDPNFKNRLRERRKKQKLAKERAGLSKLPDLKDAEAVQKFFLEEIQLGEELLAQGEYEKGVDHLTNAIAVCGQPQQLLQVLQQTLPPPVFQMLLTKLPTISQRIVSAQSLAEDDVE
inactive: [1] -0.135 | volasertib -0.075 | [2] -0.068 | epoxomicin -0.089 | [3] 0.078 | [4] -0.017 | [5] -0.005 | rosiglitazone -0.022 | [6] -0.033 | saracatinib 0.012 | sotrastaurin -0.005 | alvocidib -0.001 | Tubastatin A -0.031 | [8] -0.028 | defactinib -0.011 | rucaparib -0.009 | [9] -0.034 | encorafenib -0.131 | [10] 0.033
active: [7] -0.271
